# TCR-CD3 inh – inhibitors of human TCR-CD3 interaction, primary screen, biochemical, fluorescence, TAMRA-labeled TCR probe; T-cell receptor (TCR); inhibition, % at 9.4 µM; 360,000 compounds, 0.37% hits; AID 651800, 2012; in the data active = inhibition above about 19%;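 note: recombinant mutant TCR 2C K166C tagged with TAMRA read by polarization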
# pPAFAH inh – pPAFAH enzyme inhibitors, primary screen, biochemical, fluorescence polarization, human; recombinant pPAFAH, FP-rhodamine probe fluorescence polarization; inhibition, % at 3.39 µM; 330,000 compounds, 1.5% hits; Platelet-activating factor acetylhydrolase (Homo sapiens), Q13093; AID 463082, 2010;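 active = inhibition above the mean inhibition across the screen plus 3 SD, cut at about 25% in these data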;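 note: inhibitors block binding of the rhodamine activity-based probe so polarization drops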
# PAFAH1B3 inh – PAFAH1B3 enzyme inhibitors, primary screen, biochemical, fluorescence polarization, human. recombinant PAFAH1B3, FP-rhodamine probe. inhibition, % at 3.39 µM. 340,000 compounds, 0.28% hits;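 active = inhibition above the screen-wide average of all tested compounds plus 3 SD, cut at about 25% in these data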
# PAFAH2 FP inh – PAFAH2 enzyme inhibitors, primary screen, biochemical, fluorescence polarization, human. inhibition, % at 3.39 µM. 340,000 compounds, 0.99% hits. AID 492956, 2010. Platelet-activating factor acetylhydrolase 2, cytoplasmic (Homo sapiens), Q99487. recombinant PAFAH2, FP-rhodamine activity probe;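 active = inhibition above the mean over all tested compounds plus 3 SD, cut at about 30% in these data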;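 note: inhibitors block probe labeling of enzyme so polarization drops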
# PAFAH1B2 FP inh – PAFAH1B2 enzyme inhibitors, primary screen, biochemical, fluorescence polarization, human; Platelet-activating factor acetylhydrolase IB subunit alpha2 (Homo sapiens), P68402; recombinant PAFAH1B2, FP-rhodamine activity probe; inhibition, % at 3.39 µM; 340,000 compounds, 1.2% hits; AID 492953, 2010;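 active = inhibition above the mean of all tested compounds plus 3 SD, cut at about 24% in these data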
# Target sequence (P68402 whole entry, looked up): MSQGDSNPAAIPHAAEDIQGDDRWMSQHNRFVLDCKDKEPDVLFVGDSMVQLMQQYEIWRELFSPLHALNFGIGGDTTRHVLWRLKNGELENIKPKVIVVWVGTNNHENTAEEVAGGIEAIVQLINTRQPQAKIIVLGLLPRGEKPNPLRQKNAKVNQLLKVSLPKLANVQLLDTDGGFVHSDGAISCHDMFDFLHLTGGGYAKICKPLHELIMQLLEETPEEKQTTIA
# A number is an active result; 0 = inactive; - = no result given. Most compounds without a hit are left out; they make up all but 2.7% or so of the library.
SMILES,TCR-CD3 inh,pPAFAH inh,PAFAH1B3 inh,PAFAH2 FP inh,PAFAH1B2 FP inh
c1cc2c(cc1NC1=NCCO1)CCCC2,0,-,0,0,0
FC(F)(F)c1cccc(-n2nnnc2C2(N3CCOCC3)CCCCC2)c1,0,0,0,0,31
CC(C)(C)C(=O)O[C@H]1CC[C@@]2(C)C(=CC(=O)C3C2CC[C@]2(C)C(=O)[C@H](O)CC32)C1 (stereo partly drawn),0,0,0,0,0
COc1ccc(OC(=O)N(C)C[C@H]2OCc3cnnn3CCCC(=O)N([C@@H](C)CO)C[C@H]2C)cc1,0,-,-,-,-
COC(=O)C1=C(c2ccc(OC(F)(F)F)cc2)C[C@@H]2CC[C@H]1N2C(=O)NCCc1ccccc1,0,30,0,0,0
CCC(C)n1c(O)c(C=NCc2cccnc2)c(=O)[nH]c1=S (stereo not drawn),0,0,0,0,0
CCC1(Cc2ccccc2)C(=O)NC(=S)N(C)C1=O (stereo not drawn),0,-,0,0,0
CN1C2(C)c3ccccc3C1(c1ccccc1)c1ccccc12,0,-,-,-,-
O=C(N/N=C/c1c(O)n(CCc2ccc(F)cc2)c(=O)[nH]c1=O)c1ccccc1,0,0,-,-,-
CCc1nn(CC(=O)N2CCC3(CC2)OCCO3)c(=O)c2cccn12,0,0,0,0,0
COc1ccc(CCNCC2CCCO2)cc1 (stereo not drawn),0,0,0,0,0
Cc1ccc(/C=C2/C(=O)NC(=O)N(CCc3ccc(F)cc3)C2=O)o1,0,0,0,0,0
CC(C)c1ccc(N2C(=O)NC(=O)/C(=C\C=C\c3ccco3)C2=O)cc1,0,28.7,-,-,-
O=C1NC(=S)NC(=O)C1=Cc1cccn1-c1ccc(O)cc1,0,-,0,0,0
NP(=O)(Oc1ccccc1Cl)Oc1ccccc1Cl,0,0,0,0,24
NC(Cc1cc(O)c(O)cc1O)C(=O)O (stereo not drawn),-,84.0,-,-,-
Cc1cccc2nc(-c3ccccc3)c(-c3ccc(CN4CCC(n5c(=O)[nH]c6cc(Cl)ccc65)CC4)cc3)nc12,0,-,-,-,-
O=C1NC(=O)N(CCc2ccc(F)cc2)C(=O)/C1=C/c1ccco1,0,29.0,0,0,0
O=c1[nH]c(=O)n(-c2cccc(F)c2)c(O)c1/C=C1\C=Nc2ccccc21,0,0,0,0,25
O=C1NC(=O)N(c2ccccc2)C(=O)/C1=C/c1ccc(Sc2ccccc2)o1,-,0,0,39,60
O=c1[nH]c(=S)n(Cc2ccc(F)cc2)c(O)c1C=NCc1cccnc1,0,0,0,0,27.6
O=P(NS(=O)(=O)c1ccc(Cl)cc1)(Oc1ccccc1)Oc1ccccc1,0,0,0,0,84
O=c1[nH]c(=S)n(CCC2=CCCCC2)c(O)c1/C=N/Nc1ccccc1,0,0,0,0,35.0
Nc1ccc(C2(c3ccc(N)cc3)CCCCC2)cc1,0,0,0,0,38.1
COc1ccc(C(=O)OCC2CN2c2cccc([N+](=O)[O-])c2)cc1 (stereo not drawn),0,-,-,-,-
SMILES,TCR-CD3 inh,pPAFAH inh,PAFAH1B3 inh,PAFAH2 FP inh,PAFAH1B2 FP inh
CCCCn1c(NC(=O)c2ccco2)c(C(=O)OCC)c2nc3ccccc3nc21,0,0,54,0,25
Cc1ccc2nc(N3CCC(C(=O)N4CCC5(CC4)OCCO5)CC3)sc2c1,0,0,0,0,0
O=C1NC(=S)NC(=O)C1=Cc1ccc2c(c1)CCN2CCCCl,-,29,-,-,-
CCOC(=O)c1cccc([P+](=O)O)c1,0,0,0,0,0
COc1cccc(C2CCN(CC(=O)Nc3cc(Cl)ccc3OC)CC2O)c1 (stereo not drawn),0,33,0,0,0
Cc1cc(C)cc(N2C(=O)NC(=O)/C(=C\c3cccn3-c3ccc(Cl)cc3)C2=O)c1,0,0,0,39,43
Cc1ccc(N2Cc3ccccc3-n3nncc3C2)cc1,0,-,-,-,-
CCOc1ccc(N=Cc2c(O)n(-c3cc(C)cc(C)c3)c(=O)[nH]c2=O)cc1,0,0,0,0,0
CC12CCC(=O)C=C1C=CC1C2CCC2(C)C(O)CCC12 (stereo not drawn),0,-,0,0,0
CCOc1cccc(OCC)c2c(C)[n+](CC3CCCO3)c(C)c1-2 (stereo not drawn),-,0,0,32.4,0
COc1ccc(Cn2c(O)c(/C=N/NC(=O)c3ccccc3O)c(=O)[nH]c2=O)cc1,0,27,0,0,0

# Assay outcomes (PubChem BioAssay)
